Article PMC9911399, “Two distinct binding modes provide the RNA-binding protein RbFox with extraordinary sequence specificity”
Where a chain is given by its changes, count along the chain named. The full ranking holds about 16,000 sequences; the median of “ka relative to ugcaugu” is about 0.096, and the highest 2% start at about 0.35. The sample holds the highest values, similar sequences and a random draw of the others, so the mix is not that of the screen.

T1: RBFOX1 RRM RbFoxmut (Fox-RRM*) (Homo sapiens, UniProt Q9NWB1 109-208, R118D;E147R;N151S;E152T)
T1 sequence: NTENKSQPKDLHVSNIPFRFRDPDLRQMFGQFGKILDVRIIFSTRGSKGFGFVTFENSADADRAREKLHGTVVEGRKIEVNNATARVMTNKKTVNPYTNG

B1: CUUCGUG (DNA:RNA)
RNA: GGGAGACCGGAAUUCAGAUUGUCCCUUCGUGUUAAAUCCCGUCGUAGCCACCA
DNA 1: CAATCTGAATTCCGGTCTCCC
DNA 2: TGGTGGCTACGACGGGATT
B2: CACUUAC (DNA:RNA)
RNA: B1 RNA with U26A, U27C, C28U, G29U, U30A, G31C
DNA 1: CAATCTGAATTCCGGTCTCCC
DNA 2: TGGTGGCTACGACGGGATT
B3: GGAAUGA (DNA:RNA)
RNA: GGGAGACCGGAAUUCAGAUUGUCCGGAAUGAUUAAAUCCCGUCGUAGCCACCA
DNA 1: CAATCTGAATTCCGGTCTCCC
DNA 2: TGGTGGCTACGACGGGATT
B4: GAAUGAA (DNA:RNA)
RNA: B3 RNA with G26A, A28U, U29G, G30A
DNA 1: CAATCTGAATTCCGGTCTCCC
DNA 2: TGGTGGCTACGACGGGATT
B5: GACCGAA (DNA:RNA)
RNA: B1 RNA with C25G, U26A, U27C, U30A, G31A
DNA 1: CAATCTGAATTCCGGTCTCCC
DNA 2: TGGTGGCTACGACGGGATT
B6: GAUGAUU (DNA:RNA)
RNA: B1 RNA with C25G, U26A, C28G, G29A, G31U
DNA 1: CAATCTGAATTCCGGTCTCCC
DNA 2: TGGTGGCTACGACGGGATT
B7: CGAAUGA (DNA:RNA)
RNA: B3 RNA with G25C
DNA 1: CAATCTGAATTCCGGTCTCCC
DNA 2: TGGTGGCTACGACGGGATT
B8: GAAUUUU (DNA:RNA)
RNA: B3 RNA with G26A, A28U, G30U, A31U
DNA 1: CAATCTGAATTCCGGTCTCCC
DNA 2: TGGTGGCTACGACGGGATT
B9: GAAAUGA (DNA:RNA)
RNA: B3 RNA with G26A
DNA 1: CAATCTGAATTCCGGTCTCCC
DNA 2: TGGTGGCTACGACGGGATT
B10: GAAUGAU (DNA:RNA)
RNA: B3 RNA with G26A, A28U, U29G, G30A, A31U
DNA 1: CAATCTGAATTCCGGTCTCCC
DNA 2: TGGTGGCTACGACGGGATT
B11: GUAAUGA (DNA:RNA)
RNA: B3 RNA with G26U
DNA 1: CAATCTGAATTCCGGTCTCCC
DNA 2: TGGTGGCTACGACGGGATT
B12: GUCCGAA (DNA:RNA)
RNA: B1 RNA with C25G, U27C, U30A, G31A
DNA 1: CAATCTGAATTCCGGTCTCCC
DNA 2: TGGTGGCTACGACGGGATT
B13: GAAUUGA (DNA:RNA)
RNA: B3 RNA with G26A, A28U
DNA 1: CAATCTGAATTCCGGTCTCCC
DNA 2: TGGTGGCTACGACGGGATT
B14: CGUUAAA (DNA:RNA)
RNA: B1 RNA with U26G, C28U, G29A, U30A, G31A
DNA 1: CAATCTGAATTCCGGTCTCCC
DNA 2: TGGTGGCTACGACGGGATT
B15: GACUAAG (DNA:RNA)
RNA: B1 RNA with C25G, U26A, U27C, C28U, G29A, U30A
DNA 1: CAATCTGAATTCCGGTCTCCC
DNA 2: TGGTGGCTACGACGGGATT
B16: CAUAAUU (DNA:RNA)
RNA: B1 RNA with U26A, C28A, G29A, G31U
DNA 1: CAATCTGAATTCCGGTCTCCC
DNA 2: TGGTGGCTACGACGGGATT
B17: AUCUAGU (DNA:RNA)
RNA: B1 RNA with C25A, U27C, C28U, G29A, U30G, G31U
DNA 1: CAATCTGAATTCCGGTCTCCC
DNA 2: TGGTGGCTACGACGGGATT
B18: UCGACUC (DNA:RNA)
RNA: B1 RNA with C25U, U26C, U27G, C28A, G29C, G31C
DNA 1: CAATCTGAATTCCGGTCTCCC
DNA 2: TGGTGGCTACGACGGGATT
B19: UACACUA (DNA:RNA)
RNA: B3 RNA with G25U, G26A, A27C, U29C, G30U
DNA 1: CAATCTGAATTCCGGTCTCCC
DNA 2: TGGTGGCTACGACGGGATT
B20: UCCUGAU (DNA:RNA)
RNA: B1 RNA with C25U, U26C, U27C, C28U, U30A, G31U
DNA 1: CAATCTGAATTCCGGTCTCCC
DNA 2: TGGTGGCTACGACGGGATT
B21: ACCUCGU (DNA:RNA)
RNA: B3 RNA with G25A, G26C, A27C, A28U, U29C, A31U
DNA 1: CAATCTGAATTCCGGTCTCCC
DNA 2: TGGTGGCTACGACGGGATT
B22: GAGUAGC (DNA:RNA)
RNA: B3 RNA with G26A, A27G, A28U, U29A, A31C
DNA 1: CAATCTGAATTCCGGTCTCCC
DNA 2: TGGTGGCTACGACGGGATT
B23: GAUUGAC (DNA:RNA)
RNA: B1 RNA with C25G, U26A, C28U, U30A, G31C
DNA 1: CAATCTGAATTCCGGTCTCCC
DNA 2: TGGTGGCTACGACGGGATT
B24: AGAAUGA (DNA:RNA)
RNA: B3 RNA with G25A
DNA 1: CAATCTGAATTCCGGTCTCCC
DNA 2: TGGTGGCTACGACGGGATT
B25: AGAUUGA (DNA:RNA)
RNA: B3 RNA with G25A, A28U
DNA 1: CAATCTGAATTCCGGTCTCCC
DNA 2: TGGTGGCTACGACGGGATT
B26: ACCAGAA (DNA:RNA)
RNA: B3 RNA with G25A, G26C, A27C, U29G, G30A
DNA 1: CAATCTGAATTCCGGTCTCCC
DNA 2: TGGTGGCTACGACGGGATT
B27: GAAUGAC (DNA:RNA)
RNA: B3 RNA with G26A, A28U, U29G, G30A, A31C
DNA 1: CAATCTGAATTCCGGTCTCCC
DNA 2: TGGTGGCTACGACGGGATT
B28: CGAUGAC (DNA:RNA)
RNA: B1 RNA with U26G, U27A, C28U, U30A, G31C
DNA 1: CAATCTGAATTCCGGTCTCCC
DNA 2: TGGTGGCTACGACGGGATT
B29: UGAAUAU (DNA:RNA)
RNA: B3 RNA with G25U, G30A, A31U
DNA 1: CAATCTGAATTCCGGTCTCCC
DNA 2: TGGTGGCTACGACGGGATT
B30: AGAUUAU (DNA:RNA)
RNA: B3 RNA with G25A, A28U, G30A, A31U
DNA 1: CAATCTGAATTCCGGTCTCCC
DNA 2: TGGTGGCTACGACGGGATT
B31: AAUCAGU (DNA:RNA)
RNA: B1 RNA with C25A, U26A, G29A, U30G, G31U
DNA 1: CAATCTGAATTCCGGTCTCCC
DNA 2: TGGTGGCTACGACGGGATT

Target: T1, RBFOX1 RRM RbFoxmut (Fox-RRM*)
Assay: EMSA; HiTS-Eq, 1 nM pool, 10 min; buffer printed only for the single-RNA assays: 10 mM Tris pH 7.5, 150 mM NaCl, 3.4 mM EDTA, 0.001% NP-40, 30 C
Conditions: tags: His6 N-terminal (pET28a); label: 5' 32P
Procedure, shortened: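 A pool of RNA with 7 randomized nucleotides, 5′-radiolabelled and with DNA-annealed flanks, was equilibrated at 1 nM for 10 min in 50 µL with purified RbFox RRM, wild type or mutant, across increasing protein concentrations. Free RNA was separated by 8% native PAGE, excised, reverse-transcribed, barcoded by PCR and sequenced. Relative association constants were obtained from read-count changes of each RNA species versus the control reaction and normalised to the cognate motif.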

| Binder | binding signal |
| --- | --- |
| B1 | 0.135 KA relative to UGCAUGU |
| B2 | 0.1 KA relative to UGCAUGU |
| B3 | 0.772 KA relative to UGCAUGU |
| B4 | 0.873 KA relative to UGCAUGU |
| B5 | 0.0991 KA relative to UGCAUGU |
| B6 | 0.084 KA relative to UGCAUGU |
| B7 | 1.04 KA relative to UGCAUGU |
| B8 | 0.1 KA relative to UGCAUGU |
| B9 | 0.0974 KA relative to UGCAUGU |
| B10 | 0.641 KA relative to UGCAUGU |
| B11 | 0.121 KA relative to UGCAUGU |
| B12 | 0.0703 KA relative to UGCAUGU |
| B13 | 0.129 KA relative to UGCAUGU |
| B14 | 0.107 KA relative to UGCAUGU |
| B15 | 0.101 KA relative to UGCAUGU |
| B16 | 0.0899 KA relative to UGCAUGU |

| Binder | binding signal |
| --- | --- |
| B17 | 0.14 KA relative to UGCAUGU |
| B18 | 0.0668 KA relative to UGCAUGU |
| B19 | 0.0954 KA relative to UGCAUGU |
| B20 | 0.0975 KA relative to UGCAUGU |
| B21 | 0.106 KA relative to UGCAUGU |
| B22 | 0.108 KA relative to UGCAUGU |
| B23 | 0.109 KA relative to UGCAUGU |
| B24 | 0.646 KA relative to UGCAUGU |
| B25 | 0.117 KA relative to UGCAUGU |
| B26 | 0.0963 KA relative to UGCAUGU |
| B27 | 0.829 KA relative to UGCAUGU |
| B28 | 0.141 KA relative to UGCAUGU |
| B29 | 0.0814 KA relative to UGCAUGU |
| B30 | 0.124 KA relative to UGCAUGU |
| B31 | 0.0868 KA relative to UGCAUGU |
